Test results published in PubChem BioAssay (NCI).
The panel holds about 83,000 compounds, 20% with a hit somewhere; the sample as a whole holds those more often.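 In brief: 96-well plates, 48 h treatment, single concentration, percent growth endpoint.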 Activity calls are given as the source filed them. Rule for the calls: active = growth percent below 10; inactive = the rest.

Test system: UACC-62 melanoma
Assay: NCI-60 one-dose screen, 48 h (100 = growth as untreated, 0 = no growth, -100 = all killed)
Conditions: 10 µM unless noted

SMILES | growth
N#Cc1c(-c2ccc(Br)cc2)nc2c(N=Nc3ccc(S(N)(=O)=O)cc3)c(N)nn2c1N | 72.4% (inactive)
C=CCn1cc(-c2nc3ccccc3s2)c2cc(-c3ccc4c5c(cccc35)C(=O)N(CCO)C4=O)ccc21 | 94.9% (inactive)
CC/C(=C(/c1ccc(O)cc1)c1ccc(OCCN2CCCCC2)cc1)c1ccc(OC)cc1 | 112% (inactive)
Cn1c(=O)[nH]c(=O)c2nc3c(nc21)-c1ccccc1C3=O | 91.2% (inactive)
N#Cc1c(-c2ccccc2)nc2c(c(-c3ccccc3)nn2-c2ccccc2)c1-c1ccc(N2CCCCC2)cc1 | 92.8% (inactive)
COc1cc(/C=C2\C(=O)N(CCCOc3cc(O)c4c(=O)cc(-c5ccccc5)oc4c3)c3ccccc32)cc(OC)c1O | 46.8% (inactive)
COc1ccc(C(=O)/C=C/c2ccccc2)cc1S(N)(=O)=O | 79.2% (inactive)
CC1(C)CC[C@]23CC[C@]4(C)[C@H](CC[C@@H]5[C@@]6(C)C/C(=C/O)C(=O)C(C)(C)[C@@H]6CC[C@]54C)[C@H]2[C@H]1OC3 | 93% (inactive)

Test system: LOX IMVI melanoma
Assay: as above
Conditions: 10 µM unless noted

SMILES | growth
COc1cc(-c2ccc[nH]2)[nH]c1/C=C1\N=C(C)C(CC(=O)OCC(C)(C)C)=C1C | -88.3% (active)
N#Cc1c(-c2ccc(Br)cc2)nc2c(N=Nc3ccc(S(N)(=O)=O)cc3)c(N)nn2c1N | 28.9% (inactive)
O=[N+]([O-])c1ccccc1Nc1ccc2ccccc2c1 | 92.5% (inactive)
c1ccc(Nc2nc3c(s2)CCc2c[nH]cc2-3)nc1 | 82.7% (inactive)
COc1ccc2cc(C(=O)N3CCC([C@@H](C)C(=O)NCc4ccc5c(c4)OCO5)CC3)[nH]c2c1 | 54.7% [50 µM] (inactive)
Nc1cc(C(=O)O)cc(-n2c(O)c(C=C3N=c4ccccc4=N3)sc2=S)c1 | 95.8% (inactive)
CC1(C)N=C(N)N=C(N)N1c1cc(Cl)ccc1Cl | 70.2% (inactive)
CC/C(=C(\c1ccc(Cl)cc1)c1ccc(OCCN2CCCCC2)cc1)c1ccc(O)cc1 | -91.5% (active)
O=C1O[C@@H](c2ccccc2Cl)[C@@H]2c3cc4c(cc3CCN12)OCO4 | 99.5% (inactive)
C=CCn1cc(-c2nc3ccccc3s2)c2cc(-c3ccc4c5c(cccc35)C(=O)N(CCO)C4=O)ccc21 | 95.4% (inactive)
CCOC(=O)C#Cc1c(C(=O)OCC)nnn1[C@@H]1O[C@H](COC)[C@@H](OC)[C@H]1OC | 67% (inactive)
O=C(/C=C/c1ccccc1Cl)c1cccc(OCCCCOc2cccc(C(=O)/C=C/c3ccccc3Cl)c2)c1 | 102% (inactive)
Nc1nc2ccccc2c2c(=O)c3cc(Cl)ccc3sc12 | 103% (inactive)
C=CC(=O)Nc1cccc(Oc2nccc(Nc3nnc(-c4ccc(Br)cc4)s3)n2)c1 | 91.9% (inactive)
CC/C(=C(/c1ccc(O)cc1)c1ccc(OCCN2CCCCC2)cc1)c1ccc(OC)cc1 | -40% (active)
CNC(=O)c1cc(Oc2ccc3c(c2)sc2nc(-c4ccc(NC(=O)[C@@H](NC(=O)OC)C(C)C)cc4)cn23)ccn1 | 67.2% (inactive)
Cn1c(=O)[nH]c(=O)c2nc3c(nc21)-c1ccccc1C3=O | 95.9% (inactive)
COC1C(O)CC(OC2CC(OC3CC(O[C@@H]4C(=O)c5c(cc6cc(OC7CC(OC8CC(O)C(O)C(C)O8)C(O)C(C)O7)c(C)c(O)c6c5O)CC4[C@H](OC)C(=O)O)OC(C)C3O)OC(C)C2O)OC1C (stereo partly drawn) | -12.7% (active)
N#CC1=C(N)Oc2c(sc3c(F)cccc23)C1c1ccc([N+](=O)[O-])cc1 (stereo not drawn) | -83.1% (active)
COc1ccc(/C=C(/C(=O)N2CCNCC2)c2cc(OC)c(OC)c(OC)c2)cc1O | 44% (inactive)

SMILES | growth
Cc1ccc(NC(=O)c2cc3ccccc3cc2O)c(C)c1 | 88% (inactive)
N#Cc1c(-c2ccccc2)nc2c(c(-c3ccccc3)nn2-c2ccccc2)c1-c1ccc(N2CCCCC2)cc1 | 96% (inactive)
O=C(Nc1ccccc1O)c1ccc(CNc2ccnc(C(F)(F)F)c2)cc1 | 52.7% (inactive)
COc1cc(/C=C2\C(=O)N(CCCOc3cc(O)c4c(=O)cc(-c5ccccc5)oc4c3)c3ccccc32)cc(OC)c1O | 58.8% (inactive)
CN1C(=O)N2CN3CCCN(C3)CN3C(=S)NC1C23 (stereo not drawn) | 98.7% (inactive)
O=c1oc2ccccc2cc1-c1nn(-c2ccccc2)cc1-c1nn[nH]n1 | 89% (inactive)
COc1cc(OC)c2c(=O)c3c(CC=C(C)C)cc(OC)c(O)c3oc2c1 | 82% (inactive)
COC(=O)c1c2c(c[n+]([O-])c1C)C(=O)C=C(NCc1ccccc1)C2=O | -74.6% (active)
N#C/C(=C\c1ccc(-c2cccc(Cl)c2)o1)C(=O)Nc1ncc(Cc2ccc(Cl)cc2)s1 | 52.5% (inactive)
O=C(/C=C/c1ccccc1)c1ccc(-n2cc(CN3CCN(c4cc5c(cc4F)c(=O)c(C(=O)O)cn5C4CC4)CC3)nn2)cc1 | 36.2% (inactive)
N#Cc1ccc(/C=C/c2cn(-c3ccccc3)nc2-c2cccc([N+](=O)[O-])c2)cc1 | 77.4% (inactive)
c1ccc(Cn2cc3c(c2-c2ccccc2)CCc2cnoc2-3)cc1 | 66.1% (inactive)
NCCCNc1nc2ccccc2c2c(=O)c3cc(Cl)ccc3sc12 | -90.5% (active)
Cc1cc(C)c2c(c1)N(C)c1ncnc(-n3c(C)nc4cc(C)ccc43)c1CC2C (stereo not drawn) | 43.1% (inactive)
CSc1ccc2c3c(n(CCCn4ccnc4)c(=O)c2c1)-c1ccccc1C3=O | 1.75% (active)
COc1ccc(C(=O)/C=C/c2ccccc2)cc1S(N)(=O)=O | 42% (inactive)
COc1ccc(/C=N/Nc2c3ccccc3nc3ccccc23)cc1 | 92.9% (inactive)
CC1(C)CC[C@]23CC[C@]4(C)[C@H](CC[C@@H]5[C@@]6(C)C/C(=C/O)C(=O)C(C)(C)[C@@H]6CC[C@]54C)[C@H]2[C@H]1OC3 | 90.8% (inactive)
CS(=O)(=O)Nc1cc(-c2ccc3ncnc(Nc4ccc5c(cnn5Cc5ccccc5F)c4)c3c2)cnc1Cl | 25.9% (inactive)
Cc1nc2sc(C(=O)Nc3cccc4ccccc34)c(N)c2cc1C(=O)c1ccccc1 | 41.8% (inactive)
